Results reported in PubChem BioAssay (NCATS).
Records with an inconclusive call do not appear. Where a call stands in place of a potency, no number is given. Calls of active or inactive are those of the source. Calls come from the whole dose curve; as a rule, active = well fitted inhibition curve with a large enough effect; inconclusive = small, poorly fitted or top-dose-only effect; inactive = flat fitted curve, though single readings scatter.

System: Zika virus NS2B-NS3 protease
Experiment: Primary screen GU AMC qHTS for Zika virus inhibitors (AID 1347154); note: nearly all actives have a fitted effect of over 70% in size
Settings: Zika NS2B-NS3 unlinked protease, AMC fluorogenic substrate; series mostly up to 54.1 µM
Summary of the method: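 Unlinked Zika NS2B hydrophilic domain/NS3 protease domain noncovalent complex (25 nM final) in 10 mM Tris-HCl pH 8.0, 0.01% Tween 20, with AMC peptide substrate. Fluorescence (ex 340, em 450 nm) change over 15 min, room temperature; percent inhibition fitted to 4-parameter Hill equation.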

Row | SMILES | Potency
1 | O=C(O)c1cccc(-c2noc(-c3ccccc3F)n2)c1 | inactive
2 | O=P(O)(O)C(O)(Cn1ccnc1)P(=O)(O)O | inactive
3 | O=C(O)c1cc(=O)c2c(OCC(O)COc3cccc4oc(C(=O)O)cc(=O)c34)cccc2o1 | inactive
4 | COCCCN1CCC(NC(=O)c2cc(Cl)c(N)c3c2OCC3)CC1 | inactive
5 | CNC[C@@H](O)[C@@H](O)[C@H](O)[C@H](O)CO | inactive
6 | Cc1cc2c(s1)Nc1ccccc1N=C2N1CCN(C)CC1 | inactive
7 | C[Se]CCC(N)C(=O)O (stereo not drawn) | inactive
8 | COc1cc(OC)c(C(=O)CCCN2CCCC2)c(OC)c1 | inactive
9 | CC(=O)Nc1ccc(O)cc1 | inactive
10 | CC(C)[C@H](N)C(=O)OCCOCn1cnc2c(=O)[nH]c(N)nc21 | inactive
11 | CC(C)(S)[C@@H](N)C(=O)O | inactive
12 | Cc1ncc([N+](=O)[O-])n1CC(C)O (stereo not drawn) | inactive
13 | CN(C)[C@@H](CCOc1cccc2ccccc12)c1ccccc1 | inactive
14 | NS(=O)(=O)c1cc(C(=O)O)c(NCc2ccco2)cc1Cl | inactive
15 | CN(c1nccc(=O)[nH]1)C1CCN(c2nc3ccccc3n2Cc2ccc(F)cc2)CC1 | inactive
16 | COC(=O)N[C@H](C(=O)N[C@@H](Cc1ccccc1)[C@@H](O)CN(Cc1ccc(-c2ccccn2)cc1)NC(=O)[C@@H](NC(=O)OC)C(C)(C)C)C(C)(C)C | inactive
17 | CC1Cc2ccccc2N1NC(=O)c1ccc(Cl)c(S(N)(=O)=O)c1 (stereo not drawn) | inactive
18 | COc1ccc(C2(C#N)CCC(C(=O)O)CC2)cc1OC1CCCC1 (stereo not drawn) | inactive
19 | Clc1ccc(C(Cn2ccnc2)OCc2ccc(Sc3ccccc3)cc2)c(Cl)c1 (stereo not drawn) | inactive

Row | SMILES | Potency
20 | OC(CN1CCN(c2cccc(Cl)c2)CC1)C(c1ccccc1)c1ccccc1 (stereo not drawn) | inactive
21 | COC(=O)C1=C(C)NC(C)=C(C(=O)OCCCN2CCC(c3ccccc3)(c3ccccc3)CC2)C1c1cccc([N+](=O)[O-])c1 (stereo not drawn) | inactive
22 | CN1CCC(=C2c3ccccc3CCc3sccc32)CC1 | inactive
23 | Cc1cc(=O)c2c(O)c3c(O)cc(=O)c4c3c3c(cc(O)c1c23)C(C)(C)C=4O | inactive
24 | N=C(N)c1ccc2cc(OC(=O)c3ccc(N=C(N)N)cc3)ccc2c1 | inactive
25 | COc1c(O)cc2c(c1O)[C@@H]1O[C@H](CO)[C@@H](O)[C@H](O)[C@H]1OC2=O | inactive
26 | CN(C)C(=O)COC(=O)Cc1ccc(OC(=O)c2ccc(N=C(N)N)cc2)cc1 | inactive
27 | Cc1cccc(C)c1OCC(=O)N[C@@H](Cc1ccccc1)[C@@H](O)C[C@H](Cc1ccccc1)NC(=O)[C@H](C(C)C)N1CCCNC1=O | inactive
28 | COc1cc(Nc2c(C#N)cnc3cc(OCCCN4CCN(C)CC4)c(OC)cc23)c(Cl)cc1Cl | inactive
29 | CCCc1cc(=O)[nH]c(=S)[nH]1 | inactive
30 | C[C@H](Cn1cnc2c(N)ncnc21)OCP(=O)(O)O | inactive
31 | N=C(N=C(N)N)N1CCOCC1 | inactive
32 | COc1cc2c(N3CCN(C(=O)Nc4ccc(OC(C)C)cc4)CC3)ncnc2cc1OCCCN1CCCCC1 | inactive
33 | CCC1=C(C)CN(C(=O)NCCc2ccc(S(=O)(=O)NC(=O)NC3CCC(C)CC3)cc2)C1=O (stereo not drawn) | inactive
34 | COC1=C(OC)C(=O)C(CCCCCCCCCCO)=C(C)C1=O | inactive
35 | NC(=O)Cc1cccc(C(=O)c2ccccc2)c1N | inactive
36 | CC(C)Oc1ccc2c(=O)c(-c3ccccc3)coc2c1 | inactive
37 | O=C(O)CCNC(=O)c1ccc(N=Nc2ccc(O)c(C(=O)O)c2)cc1 | inactive
38 | O=C(NCCO[N+](=O)[O-])c1cccnc1 | inactive
